In the supplement of paper PMC9262897, “Low-cost anti-mycobacterial drug discovery using engineered E. coli” (Nature Communications, 2022):
Counter-ions that a name gives are not always drawn. ± gives the standard deviation of the averaged measurements.

Key:
Assay in all cases: growth (OD600 after 10 h); higher = more growth (less inhibition)
[1] = system: E. coli TESEC Alr+ wild-type control; details: compound 0.1 mM; raw OD600 reference: median of DMSO wells 0.241, cell-free background 0.041
Procedure: (§1)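 TESEC Mtb Alr E. coli, or the Alr+ wild-type control, in 384-well plates with Prestwick library compounds at 0.1 mM and 1% DMSO, across arabinose induction levels of 1E3 to 1E7 nM. Growth is read as OD600 after 10 h at 37 °C in triplicate biological replicates.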

E. coli TESEC Mtb Alr [2] = details: compound 0.1 mM
Procedure: as §1

E. coli TESEC Mtb Asd = details: compound 0.1 mM
Procedure: (§2)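 TESEC E. coli strains in which the native enzyme is deleted and replaced by arabinose-inducible Mtb Asd, DapB, CysH or TrpD, each grown in its selective medium. Strains were screened against the Prestwick library at 0.1 mM and 1% DMSO in 384-well format at low and high arabinose induction. Growth is read as OD600 after 10 h in triplicate.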

E. coli TESEC Mtb DapB = details: compound 0.1 mM
Procedure: as §2

[3] = system: E. coli TESEC Alr+ wild-type control; details: compound 0.1 mM; raw OD600 reference: median of DMSO wells 0.49, cell-free background 0.052
Procedure: (§3)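 TESEC Mtb Alr E. coli (ΔaraC ΔtolC ΔentC Δalr ΔdadX, arabinose-inducible Mtb Alr) or the Alr+ wild-type control strain, grown in defined M9-fructose medium without D-alanine in 96-well plates with Prestwick library compounds at 0.1 mM and 1% DMSO. Low Alr induction is 0.1 µM arabinose and high induction is 10 mM arabinose.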

E. coli TESEC Mtb Alr [4] = details: compound 0.1 mM; remark: listed apart in the source
Procedure: as §3

[5] = arabinose 1000 nM, raw OD600 reference: median of DMSO wells 0.294, cell-free background 0.041
[6] = arabinose 10000 nM, raw OD600 reference: median of DMSO wells 0.264, cell-free background 0.041
[7] = arabinose 100000 nM, raw OD600 reference: median of DMSO wells 0.201, cell-free background 0.041
[8] = arabinose 1000000 nM, raw OD600 reference: median of DMSO wells 0.193, cell-free background 0.041
[9] = arabinose 10000000 nM, raw OD600 reference: median of DMSO wells 0.146, cell-free background 0.041
[10] = arabinose induction (level): High, raw OD600 reference: median of DMSO wells 0.331, cell-free background 0.041
[11] = arabinose induction (level): Low, raw OD600 reference: median of DMSO wells 0.417, cell-free background 0.041
[12] = arabinose induction (level): High, raw OD600 reference: median of DMSO wells […], cell-free background 0.041
[13] = arabinose induction (level): Low, raw OD600 reference: median of DMSO wells 0.227, cell-free background 0.041
[14] = arabinose 100 nM, raw OD600 reference: median of DMSO wells 0.413, cell-free background 0.052
[15] = arabinose 10000000 nM, raw OD600 reference: median of DMSO wells […], cell-free background 0.052

| SMILES | growth [1] | growth (E. coli TESEC Mtb Alr [2]; [5]) | growth (E. coli TESEC Mtb Alr [2]; [6]) | growth (E. coli TESEC Mtb Alr [2]; [7]) | growth (E. coli TESEC Mtb Alr [2]; [8]) | growth (E. coli TESEC Mtb Alr [2]; [9]) | growth (E. coli TESEC Mtb Asd; [10]) | growth (E. coli TESEC Mtb Asd; [11]) | growth (E. coli TESEC Mtb DapB; [12]) | growth (E. coli TESEC Mtb DapB; [13]) | growth [3] | growth (E. coli TESEC Mtb Alr [4]; [14]) | growth (E. coli TESEC Mtb Alr [4]; [15]) |
| --- | --- | --- | --- | --- | --- | --- | --- | --- | --- | --- | --- | --- | --- |
| COc1ccc(C(=O)NCc2cccnc2)cc1C(=O)NCc1cccnc1 [Picotamide monohydrate] | 0.234 ± 0.013 | 0.264 ± 0.034 | 0.258 ± 0.0067 | 0.189 ± 0.02 | 0.161 ± 0.0041 | 0.132 ± 0.0031 | 0.256 ± 0.042 | 0.41 ± 0.037 | 0.189 ± 0.0065 | 0.228 ± 0.034 | 0.453 ± 0.033 | 0.4272 ± 0.0023 | 0.321 ± 0.024 |
| Nc1ccn([C@@H]2O[C@H](CO)[C@@H](O)[C@@H]2O)c(=O)n1 [Cytarabine] | 0.24 ± 0.0059 | 0.307 ± 0.0036 | 0.247 ± 0.0079 | 0.214 ± 0.025 | 0.1685 ± 0.00085 | 0.171 ± 0.002 | 0.309 ± 0.032 | 0.305 ± 0.02 | 0.224 ± 0.024 | 0.229 ± 0.026 | 0.552 ± 0.051 | 0.406 ± 0.0096 | 0.31 ± 0.0066 |
| COc1ccccc1N1CCN(CCCNc2cc(=O)n(C)c(=O)n2C)CC1 [Urapidil hydrochloride] | 0.224 ± 0.0078 | 0.274 ± 0.021 | 0.259 ± 0.0036 | 0.173 ± 0.017 | 0.17 ± 0.004 | 0.137 ± 0.0051 | 0.28 ± 0.038 | 0.455 ± 0.065 | 0.183 ± 0.017 | 0.201 ± 0.015 | 0.713 ± 0.029 | 0.409 ± 0.017 | 0.326 ± 0.011 |
| CNC(=O)c1c(I)c(C(=O)NCC(=O)Nc2c(I)c(C(=O)O)c(I)c(C(=O)NCCO)c2I)c(I)c(N(C)C(C)=O)c1I [Ioxaglic acid] | 0.239 ± 0.0087 | 0.2972 ± 0.0024 | 0.28 ± 0.0056 | 0.219 ± 0.0065 | 0.215 ± 0.015 | 0.139 ± 0.0059 | 0.343 ± 0.027 | 0.359 ± 0.048 | 0.198 ± 0.013 | 0.211 ± 0.013 | 0.606 ± 0.023 | 0.426 ± 0.0094 | 0.3518 ± 0.0018 |
| Cn1c([N+](=O)[O-])cnc1COC(N)=O [Ronidazole] | 0.226 ± 0.0055 | 0.296 ± 0.007 | 0.27 ± 0.0076 | 0.161 ± 0.0087 | 0.149 ± 0.0036 | 0.164 ± 0.0025 | 0.241 ± 0.036 | 0.338 ± 0.016 | 0.187 ± 0.0036 | 0.253 ± 0.031 | 0.458 ± 0.0079 | 0.4333 ± 0.0022 | 0.285 ± 0.011 |
| CO/N=C(\C(=O)N[C@@H]1C(=O)N2C(C(=O)OC(C)OC(C)=O)=C(COC(N)=O)CS[C@H]12)c1ccco1 (stereo partly specified) [Cefuroxime axetil] | 0.148 ± 0.0057 | 0.115 ± 0.007 | 0.0663 ± 0.0028 | 0.124 ± 0.0033 | 0.166 ± 0.0066 | 0.158 ± 0.006 | 0.246 ± 0.023 | 0.316 ± 0.011 | 0.196 ± 0.022 | 0.215 ± 0.057 | 0.427 ± 0.051 | 0.059 ± 0.0076 | 0.257 ± 0.011 |
| NCCc1cc[nH]n1 [Betazole hydrochloride] | 0.25 ± 0.0071 | 0.254 ± 0.06 | 0.259 ± 0.014 | 0.2 ± 0.03 | 0.1943 ± 0.00064 | 0.14 ± 0.0021 | 0.279 ± 0.0079 | 0.379 ± 0.081 | 0.215 ± 0.021 | 0.254 ± 0.052 | 0.494 ± 0.066 | 0.408 ± 0.013 | 0.305 ± 0.067 |
| CN(C)CCOC(=O)COc1ccc(Cl)cc1 [Meclofenoxate hydrochloride] | 0.235 ± 0.0029 | 0.3 ± 0.018 | 0.267 ± 0.0092 | 0.199 ± 0.013 | 0.184 ± 0.0027 | 0.138 ± 0.0014 | 0.355 ± 0.032 | 0.426 ± 0.029 | 0.199 ± 0.014 | 0.204 ± 0.019 | 0.511 ± 0.083 | 0.4 ± 0.013 | 0.313 ± 0.014 |
| CC(=O)N[C@@H](CC(C)C)C(=O)O [N-Acetyl-L-leucine] | 0.243 ± 0.013 | 0.292 ± 0.016 | 0.259 ± 0.004 | 0.219 ± 0.0097 | 0.192 ± 0.0042 | 0.134 ± 0.0046 | 0.378 ± 0.077 | 0.476 ± 0.0098 | 0.206 ± 0.0033 | 0.205 ± 0.0021 | 0.637 ± 0.023 | 0.41 ± 0.013 | 0.349 ± 0.0042 |
| COc1cc(N)c(Cl)cc1C(=O)NC1CCN(CCCOc2ccc(F)cc2)CC1OC (stereo unspecified) [Cisapride] | 0.2147 ± 0.0012 | 0.2892 ± 0.0012 | 0.2613 ± 0.0016 | 0.201 ± 0.03 | 0.155 ± 0.0047 | 0.148 ± 0.0037 | 0.222 ± 0.017 | 0.357 ± 0.041 | 0.171 ± 0.003 | 0.186 ± 0.0052 | 0.552 ± 0.1 | 0.41 ± 0.011 | 0.458 ± 0.038 |
| COc1ccc2c3c1O[C@H]1C[C@@H](O)C=C[C@@]31CCN(C)C2 [Galanthamine hydrobromide] | 0.249 ± 0.0042 | 0.291 ± 0.0095 | 0.245 ± 0.0045 | 0.218 ± 0.014 | 0.161 ± 0.0075 | 0.1382 ± 0.00072 | 0.229 ± 0.0098 | 0.376 ± 0.094 | 0.186 ± 0.012 | 0.195 ± 0.016 | 0.459 ± 0.04 | 0.409 ± 0.01 | 0.34 ± 0.022 |
| Cc1cc(NC(=O)C2=C(O)c3ccccc3S(=O)(=O)N2C)no1 [Isoxicam] | 0.25 ± 0.0032 | 0.255 ± 0.038 | 0.26 ± 0.0052 | 0.184 ± 0.033 | 0.184 ± 0.0038 | 0.135 ± 0.0033 | 0.252 ± 0.022 | 0.395 ± 0.081 | 0.199 ± 0.0028 | 0.216 ± 0.034 | 0.47 ± 0.018 | 0.412 ± 0.015 | 0.299 ± 0.037 |
| C=CC(N)CCC(=O)O (stereo unspecified) [Vigabatrin] | 0.239 ± 0.005 | 0.279 ± 0.014 | 0.278 ± 0.0034 | 0.213 ± 0.013 | 0.191 ± 0.0036 | 0.148 ± 0.0044 | 0.313 ± 0.06 | 0.389 ± 0.089 | 0.174 ± 0.0095 | 0.192 ± 0.014 | 0.586 ± 0.13 | 0.411 ± 0.014 | 0.361 ± 0.046 |
| CC(CN(C)C)C(C)(O)Cc1ccc(Cl)cc1 (stereo unspecified) [Clobutinol hydrochloride] | 0.221 ± 0.0026 | 0.263 ± 0.018 | 0.265 ± 0.0075 | 0.197 ± 0.0069 | 0.181 ± 0.0066 | 0.142 ± 0.013 | 0.222 ± 0.015 | 0.353 ± 0.1 | 0.187 ± 0.0091 | 0.222 ± 0.026 | 0.588 ± 0.083 | 0.405 ± 0.0082 | 0.3421 ± 0.0029 |
| CN1CC2c3ccccc3Oc3ccc(Cl)cc3C2C1 (stereo unspecified) [Asenapine maleate] | 0.184 ± 0.004 | 0.159 ± 0.012 | 0.225 ± 0.0073 | 0.18 ± 0.004 | 0.123 ± 0.0024 | 0.164 ± 0.0081 | 0.229 ± 0.031 | 0.295 ± 0.017 | 0.213 ± 0.0042 | 0.254 ± 0.026 | 0.44 ± 0.01 | 0.417 ± 0.0072 | 0.266 ± 0.0045 |
| COc1ccc(C(=O)c2ccccc2O)c(O)c1 [Dioxybenzone] | 0.125 ± 0.0069 | 0.116 ± 0.0049 | 0.124 ± 0.0053 | 0.107 ± 0.005 | 0.085 ± 0.0034 | 0.107 ± 0.0014 | 0.261 ± 0.022 | 0.197 ± 0.0098 | 0.183 ± 0.014 | 0.23 ± 0.016 | 0.355 ± 0.014 | 0.352 ± 0.05 | 0.152 ± 0.014 |
| Cc1oncc1C(=O)Nc1ccc(C(F)(F)F)cc1 [Leflunomide] | 0.139 ± 0.0056 | 0.149 ± 0.0026 | 0.1904 ± 0.0019 | 0.138 ± 0.0062 | 0.106 ± 0.0035 | 0.096 ± 0.00046 | 0.381 ± 0.085 | 0.327 ± 0.018 | 0.226 ± 0.028 | 0.255 ± 0.034 | 0.3131 ± 0.0014 | 0.364 ± 0.021 | 0.158 ± 0.027 |
